Experimental data as given in PubChem BioAssay (EPA / NIEHS).
The source made the active and inactive calls. The calls were made as follows: active = hit-call score of the fitted dose curve at least 0.9, where 1 is the maximum; inactive = score below 0.9.

Experiment: ATG_PPRE_CIS: Attagene CIS-FACTORIAL HepG2 Assay for human Peroxisome Proliferator-activated Response Element (PPRE) (AID 2282958)
Details: HepG2 PPRE cis-element reporter, Attagene transcription factor profiling; actives raise or lower the signal
Method: ATG_CIS is a cell-based, multiplexed-readout assay that uses HepG2, a human liver cell line, with measurements taken at 24 hours after chemical dosing in a 24-well plate.ATG_PPRE_CIS is one of 52 assay component(s) measured or calculated from the ATG_CIS assay. It is designed to make measurements of mRNA induction, a form of inducible reporter, as detected with fluorescence intensity signals by Reverse transcription polymerase chain reaction (RT-PCR) and Capillary electrophoresis technology.Data from the assay component ATG_PPRE_CIS was analyzed into 1 assay endpoint. This assay endpoint, ATG_PPRE_CIS, was analyzed with bidirectional fitting relative to DMSO as the negative control and baseline of activity. Using a type of inducible reporter, measures of mRNA for gain or loss-of-signal activity can be used to understand the reporter gene at the transcription factor-level as they relate to the gene PPARA and PPARD and PPARG. Furthermore, this assay endpoint can be referred to as a primary readout, because this assay has produced multiple assay endpoints where this one serves a reporter gene function. To generalize the intended target to other relatable targets, this assay endpoint is annotated to the nuclear receptor intended target family, where the subfamily is non-steroidal.
Human liver HepG2 cells are transiently transfected with multiple reporter transcription units (MRTUs) in 6-well plates using FuGene 6 reagent (Roche; 3 ml FuGene/1 mg DNA). The MRTU constructs are regulated by a cis-regulating element (promoter). […] A major difference between the CIS and TRANS system is that in CIS activities of endogenous TFs are measured, whereas the TRANS assay evaluates changes in activities of exogenous, chimeric NR-Gal4 proteins. […] At the end of 24 hour incubation, total RNA was isolated using TriZol reagent (Invitrogen). The isolated RNA is then reverse-transcribed using oligo(dT) primer and Mo-MLV reverse transcriptase (Invitrogen) with DNAse I (Ambion) treatment for 30 min. The one-tenth of the produced cDNA was amplified by PCR using Taq DNA polymerase (Invitrogen) and two reporter sequence-specific primers. The PCR products were fluorescently labeled by primer extension with 6-arboxyfluorescein (6-FAM) 5'-labeled reporter sequence-specific primer (2 min at 95 C, 20 s at 68 C and 10 min at 72 C) and these products were digested with 5U of HpaI (New England Biolabs) for 2h at 37 C. The fragments were purified using Qiaquick PCR columns (Qiagen), analyzed on an ABI 3130xL genetic analyzer (Applied Biosystems) with peak positions identified by using a set of X-rhodamine (ROX)-labeled MapMarker1000 molecular weight standards (BioVentures). The raw capillary electrophoresis data was processed using Attagraph software (Attagene).

**Q.** With `CCN(CC)c1cccc(C)c1` as the molecule, how does the outcome read?
**A.** inactive

**Q.** Which outcome does the source give for `O=C(O)C(F)(F)C(F)(F)C(F)(F)C(F)(F)C(=O)O` here?
**A.** inactive

**Q.** With `CC1=CCC2CC1C2(C)C` (stereo not given) as the molecule, how does the outcome read?
**A.** inactive

**Q.** For `CCNc1nc(NC(C)(C)C)nc(OC)n1`, which outcome is on record?
**A.** inactive

**Q.** For `CCC(C)c1ccccc1` (stereo not given), which outcome is on record?
**A.** inactive

**Q.** With `c1ccc(Nc2cccc3ccccc23)cc1` as the molecule, how does the outcome read?
**A.** inactive

**Q.** With `CC(=O)OC/C=C(/C)CCC=C(C)C` as the molecule, how does the outcome read?
**A.** inactive

**Q.** With `COc1cc(O)c(C(=O)c2ccccc2)cc1S(=O)(=O)O` as the molecule, how does the outcome read?
**A.** inactive

**Q.** Which outcome does the source give for `O=C(Oc1ccccc1)c1ccccc1C(=O)Oc1ccccc1` here?
**A.** inactive

**Q.** For `CCCCNS(=O)(=O)c1ccc(C)cc1`, which outcome is on record?
**A.** inactive

**Q.** Which outcome does the source give for `Nc1ncnc2nc[nH]c12` here?
**A.** inactive

**Q.** For `CCCCCCCCCCCCCC(=O)OC(C)C`, which outcome is on record?
**A.** inactive

**Q.** With `CCCCCCCCCCCCCc1ccccc1` as the molecule, how does the outcome read?
**A.** inactive

**Q.** With `CC1(C)C(=O)N(CO)C(=O)N1CO` as the molecule, how does the outcome read?
**A.** inactive

**Q.** With `Cc1ccc([N+](=O)[O-])cc1N` as the molecule, how does the outcome read?
**A.** inactive

**Q.** Which outcome does the source give for `CCCCCCCCCCCCCCCCCCOS(=O)(=O)O` here?
**A.** inactive

**Q.** For `CC(c1cc(C(C)(C)C)cc(C(C)(C)C)c1O)c1cc(C(C)(C)C)cc(C(C)(C)C)c1O`, which outcome is on record?
**A.** inactive

**Q.** For `CC(C)c1cccc(C(C)C)c1N`, which outcome is on record?
**A.** inactive

**Q.** For `CC=C(C)C(C)=O`, which outcome is on record?
**A.** inactive

**Q.** For `CC1=CC(C)C(C=O)CC1` (stereo not given), which outcome is on record?
**A.** inactive

**Q.** Which outcome does the source give for `Cn1cccc1` here?
**A.** inactive

**Q.** Which outcome does the source give for `CCCCC(CC)COC(=O)/C=C/c1ccc(OC)cc1` (stereo not given) here?
**A.** inactive

**Q.** With `C=Cc1ccc(OC(C)=O)cc1` as the molecule, how does the outcome read?
**A.** inactive

**Q.** With `CCCCOCCOCCOC(C)=O` as the molecule, how does the outcome read?
**A.** inactive

**Q.** For `Cc1ccc(S(=O)(=O)N=C=O)cc1`, which outcome is on record?
**A.** inactive

**Q.** With `Nc1ccc(C(=O)O)cc1` as the molecule, how does the outcome read?
**A.** inactive

**Q.** For `Cc1c(C(=O)c2c[nH]n(C)c2=O)ccc(S(C)(=O)=O)c1C1=NOCC1`, which outcome is on record?
**A.** inactive

**Q.** For `CCC(C)N` (stereo not given), which outcome is on record?
**A.** inactive

**Q.** For `CCCCCCCCCCCCC`, which outcome is on record?
**A.** inactive

**Q.** For `CC12CCC(CC1)C(C)(C)O2`, which outcome is on record?
**A.** inactive

**Q.** Which outcome does the source give for `CC1OC(=O)C(C)OC1=O` (stereo not given) here?
**A.** inactive

**Q.** Which outcome does the source give for `CC1CCC(C(C)(C)S)C(=O)C1` (stereo not given) here?
**A.** inactive

**Q.** Which outcome does the source give for `CCOC(=O)OC(=O)OCC` here?
**A.** inactive

**Q.** Which outcome does the source give for `CC(CCC(=O)O)(c1ccc(O)cc1)c1ccc(O)cc1` here?
**A.** inactive

**Q.** Which outcome does the source give for `CO[Si](C)(C)OC` here?
**A.** inactive

**Q.** Which outcome does the source give for `CCC(=O)C1CC(C(C)C)CC=C1C` (stereo not given) here?
**A.** inactive

**Q.** Which outcome does the source give for `Cc1noc(NS(=O)(=O)c2ccc(N)cc2)c1C` here?
**A.** inactive

**Q.** With `CCCCCCCCCCCC(=O)OCC` as the molecule, how does the outcome read?
**A.** inactive

**Q.** Which outcome does the source give for `c1ccc(-c2nc3ccccc3[nH]2)cc1` here?
**A.** inactive

**Q.** Which outcome does the source give for `CCCCc1ccc(Cl)cc1` here?
**A.** inactive
